Measurements: the supplement of paper PMC12645437, “Orthogonal IMiD-Degron Pairs Induce Selective Protein Degradation in Cells” (ACS Chemical Biology, 2025)
The full ranking holds about 8,300 sequences; the median of “log2 fold change of degron read counts, EGFP-low vs EGFP+ sorted cells (limma voom), compound-induced degradation” is about -1.1, and the highest 2% start at about 3.2. The sample holds the highest values, similar sequences and a random draw of the others, so the mix is not that of the screen.

T1: CRBN, Q96SW2
T1 chain: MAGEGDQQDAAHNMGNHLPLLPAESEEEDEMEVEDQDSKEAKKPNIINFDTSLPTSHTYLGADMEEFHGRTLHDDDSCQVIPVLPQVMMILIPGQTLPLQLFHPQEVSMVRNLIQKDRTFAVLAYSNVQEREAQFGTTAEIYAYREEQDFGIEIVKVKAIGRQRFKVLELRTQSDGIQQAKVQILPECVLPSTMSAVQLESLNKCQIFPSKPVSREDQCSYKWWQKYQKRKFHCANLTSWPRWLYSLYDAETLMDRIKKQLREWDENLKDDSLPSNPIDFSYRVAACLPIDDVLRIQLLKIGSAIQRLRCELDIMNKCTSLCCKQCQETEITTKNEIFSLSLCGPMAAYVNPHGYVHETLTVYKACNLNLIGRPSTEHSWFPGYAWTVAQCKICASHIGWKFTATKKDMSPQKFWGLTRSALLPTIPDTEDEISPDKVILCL


Biological target: T1, CRBN, Q96SW2
Test: log2 fold change of degron read counts, EGFP-low vs EGFP+ sorted cells (limma voom), compound-induced degradation; higher = more compound-induced degradation of the degron-EGFP fusion; degrons are variants of IKZF1/3 zinc finger 2; compound dose not given here
Details: Jurkat, 18 h
[1] = compound: compound 19 (5-tert-butyl-thalidomide)
[2] = compound: compound 22 (5-morpholino-thalidomide)
[3] = compound: compound 33 (diphenyl IMiD analogue)
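Further: pooled lentiviral library of zinc finger degron-EGFP fusions in mCherry-positive Jurkat cells, FACS-sorted after compound exposure, with degron abundance counted by next-generation sequencing.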

Row | Sequence | log2 fold change of degron read counts [1] | log2 fold change of degron read counts [2] | log2 fold change of degron read counts [3] | log2 fold change of degron read counts (compound: thalidomide)
1 | FACNQCGAFFTQKGNLLRHIKL [46F_47A_49N_50Q_52G_53A_54F_55F_67L_, Q9UKT9] | -1.64 | -2.14 | -1.53 | -2.28
2 | FRCEICGRGFTQKGNLLRHIKL [46F_47R_49E_50I_52G_53R_54G_55F_67L_, Q9UKT9] | -2 | -1.92 | -0.0801 | -0.562
3 | FGCEVCGASFTQKGNLLRHIKL [46F_47G_49E_50V_52G_53A_54S_55F_67L_, Q9UKT9] | 3.37 | 2.27 | 1.58 | 0.816
4 | FWCEVCGASFTQKGNLLRHIKL [46F_47W_49E_50V_52G_53A_54S_55F_67L_, Q9UKT9] | 3.77 | 3.54 | 2.67 | 1.37
5 | FSCEVCGASFTQKGNLLRHIKL [46F_47S_49E_50V_52G_53A_54S_55F_67L_, Q9UKT9] | 3.58 | 2.8 | 2.27 | 1.63
6 | FTCEVCGASFTQKGNLLRHIKL [46F_47T_49E_50V_52G_53A_54S_55F_67L_, Q9UKT9] | 2.27 | 2.96 | 2.53 | 3.12
7 | FWCNVCGASFTQKGNLLRHIKL [46F_47W_49N_50V_52G_53A_54S_55F_67L_, Q9UKT9] | 1.46 | 3.01 | 1.08 | -0.303
8 | FCCEVCGASFTQKGNLLRHIKL [46F_47C_49E_50V_52G_53A_54S_55F_67L_, Q9UKT9] | 3.45 | 2.85 | 2.25 | 2.34
9 | FECEVCGASFTQKGNLLRHIKL [46F_47E_49E_50V_52G_53A_54S_55F_67L_, Q9UKT9] | 2.09 | -1.03 | 1.48 | 2.32
10 | FDCEVCGASFTQKGNLLRHIKL [46F_47D_49E_50V_52G_53A_54S_55F_67L_, Q9UKT9] | 2.81 | 0.541 | 0.131 | 0.979
11 | FKCEVCGASFTQKGNLLRHIKL [46F_47K_49E_50V_52G_53A_54S_55F_67L_, Q9UKT9] | 1.43 | -1.05 | -2 | 0.154
12 | FQCEQCGAAFTQKGNLLRHIKL [46F_47Q_49E_50Q_52G_53A_54A_55F_67L_, Q9UKT9] | -0.398 | 0.724 | 0.313 | 3.01
13 | LTCNQCGFPCTQKGNLLRHIKL [46L_47T_49N_50Q_52G_53F_54P_55C_67L_, Q9UKT9] | -2.43 | -2.96 | -2.54 | -1.71
14 | FTCEVCGAFFTQKGNLLRHIKL [46F_47T_49E_50V_52G_53A_54F_55F_67L_, Q9UKT9] | -0.934 | -0.537 | 0.743 | 0.936
15 | FSCDQCGAMFTQKGNLLRHIKL [46F_47S_49D_50Q_52G_53A_54M_55F_67L_, Q9UKT9] | -1.8 | -2.9 | -1.87 | -2.82
16 | FSCPQCGAAFTQKGNLLRHIKL [46F_47S_49P_50Q_52G_53A_54A_55F_67L_, Q9UKT9] | 0.138 | -0.952 | 1.89 | -0.879
17 | FWCPICGHMFTQKGNLLRHIKL [46F_47W_49P_50I_52G_53H_54M_55F_67L_, Q9UKT9] | -0.107 | -0.117 | 0.131 | -0.274
18 | LHCPICGFMCTQKGNLLRHIKL [46L_47H_49P_50I_52G_53F_54M_55C_67L_, Q9UKT9] | 2.17 | 2.35 | 2.28 | 1.44
